PubChem BioAssay (NCATS)
“And” between values parts separate entries of the source, which are not always exact repeats. Equal values may be shown once. Inconclusive results are not listed. The source made the active and inactive calls. Unless noted, calls come from the whole dose curve; as a rule, active = well fitted curve in the direction sought with a large enough effect; inconclusive = small, poorly fitted or top-dose-only effect, or another doubt; inactive = no such curve, though single readings can be large; an effect the other way counts as inactive or inconclusive.

Key:
[1] = target: Alpha-galactosidase A (Homo sapiens) (UniProt P06280); assay: Counterscreen for Glucocerebrosidase Inhibitors: qHTS Assay for Human alpha-Galactosidase at pH 4.5 (AID 992); note: 0% is about no effect
Chain of Alpha-galactosidase A (Homo sapiens) (P06280 whole entry, looked up): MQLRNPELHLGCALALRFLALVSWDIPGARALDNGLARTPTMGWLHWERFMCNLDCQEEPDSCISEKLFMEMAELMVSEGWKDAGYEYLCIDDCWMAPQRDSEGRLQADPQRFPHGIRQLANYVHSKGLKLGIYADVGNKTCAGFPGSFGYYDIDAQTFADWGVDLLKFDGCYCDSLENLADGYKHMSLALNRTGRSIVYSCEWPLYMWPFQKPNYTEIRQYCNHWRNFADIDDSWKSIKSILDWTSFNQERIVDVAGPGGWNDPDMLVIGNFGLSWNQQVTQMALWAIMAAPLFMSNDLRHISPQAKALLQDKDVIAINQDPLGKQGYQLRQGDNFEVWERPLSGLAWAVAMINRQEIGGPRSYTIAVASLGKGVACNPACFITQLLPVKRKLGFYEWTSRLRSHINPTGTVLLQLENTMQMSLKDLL
In short: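 Each compound is preincubated briefly with 2 nM enzyme before substrate addition (80 uM); plates then sit 20 min at ambient temperature, are quenched with 1M NaOH/1M glycine, and read fluorometrically.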

[2] = target: alpha-glucosidase (Oryza sativa, rice) (UniProt Q653V4); assay: Counterscreen for Glucocerebrosidase Inhibitors: qHTS Assay for Rice alpha-Glucosidase at pH 5.0 (AID 997);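 note: 0% = full activity with enzyme and -100% = basal without enzyme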
In short: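 Endpoint fluorogenic assay at pH 5.0: compounds (0.7 nM to 77 uM) titrated against 4 nM rice enzyme and 400 uM 4-MU-alpha-glucoside for 20 min at room temperature; NaOH/glycine stop, read ex 365/em 440 nm, Hill-fitted AC50.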

[3] = qHTS Assay for Lipid Storage Modulators (AID 1519; calls by dose curve; for activity change, negative = inhibition: % is set by controls: 0 for no effect and ±100 for the full control effect); details: Drosophila S3 cells, BODIPY lipid droplet/cell ratio, laser cytometry, cells loaded with oleic acid
In short: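 Cells seeded at 5,000 per well were treated with compounds over a concentration series and loaded with oleic acid (400 uM, as added). Lipid droplet fluorescence (488 nm excitation, 500-530 nm channel) was read by laser-scanning cytometry and normalized to 20 uM Triacsin C.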

[4] = target: DNA repair nuclease/redox regulator APEX1 (Homo sapiens) (UniProt P27695); assay: qHTS Validation Assay for Inhibitors of the Human Apurinic/apyrimidinic Endonuclease 1 (APE1) (AID 1705; note: potency is the fitted concentration of half-maximal effect;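 for activity change, negative = inhibition: TAMRA fluorescence gain over two minutes as APE1 cuts a quenched THF abasic duplex; % is set by controls: 0 for no effect and ±100 for the full control effect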)
Chain of DNA repair nuclease/redox regulator APEX1 (Homo sapiens) (P27695 whole entry, looked up): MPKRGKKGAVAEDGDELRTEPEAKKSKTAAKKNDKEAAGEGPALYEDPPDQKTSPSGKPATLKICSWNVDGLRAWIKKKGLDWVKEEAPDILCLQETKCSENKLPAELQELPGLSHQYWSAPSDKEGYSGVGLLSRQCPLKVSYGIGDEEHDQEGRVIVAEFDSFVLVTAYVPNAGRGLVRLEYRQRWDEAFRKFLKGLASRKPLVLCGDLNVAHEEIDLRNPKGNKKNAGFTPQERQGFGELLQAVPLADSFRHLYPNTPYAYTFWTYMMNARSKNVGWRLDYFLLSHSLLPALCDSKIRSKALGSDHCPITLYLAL
In short: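 Endonuclease activity of human APE1 is followed as dequenching when the enzyme incises a tetrahydrofuran abasic site in a short duplex labelled 5'-TAMRA/3'-BHQ-2 (50 nM final), after 15 min enzyme–compound preincubation at room temperature.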

[5] = Counterscreen for APE1 Inhibitors: Fluorescent Dye Displacement Validation Assay (AID 1707);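 note: plate controls were ThO with dsDNA and no compound for no effect and ThO without dsDNA for full effect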
In short: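 Loss of Thiazole Orange fluorescence marks promiscuous DNA binders. The dye (250 nM) is mixed with 50 nM abasic-site dsDNA in pH7.5 Tris buffer containing MgCl2, then compounds are added and emission is read once.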

[6] = qHTS for differential inhibitors of proliferation of Plasmodium falciparum line 7G8 (AID 1815);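 note: parasite growth measured after three days of incubation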; note: potency is the fitted concentration of half-maximal effect;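 for activity change, negative = inhibition: plate controls were vehicle wells for no effect and reference inhibitor wells for full effect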
[7] = qHTS for differential inhibitors of proliferation of Plasmodium falciparum line GB4 (AID 1816); details: Potency: Plasmodium falciparum GB4 proliferation inhibition;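 note: parasite growth measured after 72 h incubation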; note: potency is the fitted concentration of half-maximal effect;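 for activity change, negative = inhibition: 0% = vehicle DMSO and -100% = reference inhibitor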
[8] = qHTS for differential inhibitors of proliferation of Plasmodium falciparum line 3D7 (AID 1876); note: potency is the fitted concentration of half-maximal effect
[9] = qHTS for differential inhibitors of proliferation of Plasmodium falciparum line D10 (AID 1877);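 note: parasites grown with compound for 72 h before DNA staining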; note: potency is the fitted concentration of half-maximal effect;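 for activity change, negative = inhibition: plate controls were vehicle wells for no effect and reference inhibitor wells for full effect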
[10] = qHTS for differential inhibitors of proliferation of Plasmodium falciparum line W2 (AID 1883); details: Potency: Plasmodium falciparum W2 proliferation inhibition;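 note: parasites grown with compound for 72 h before lysis and staining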; note: potency is the fitted concentration of half-maximal effect;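 for activity change, negative = inhibition: 0% = vehicle wells and -100% = control inhibitor wells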
[11] = qHTS for differential inhibitors of proliferation of Plasmodium falciparum line HB3 (AID 1886); details: Potency: Plasmodium falciparum HB3 proliferation inhibition;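 note: parasites grown with compound for 72 h before SYBR Green readout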; note: potency is the fitted concentration of half-maximal effect;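 for activity change, negative = inhibition: plate controls were vehicle for no effect and reference inhibitor for full effect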
[12] = Cell Viability - LYMP2-022 (AID 987);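 note: 0% = DMSO alone and full effect = tetraoctylammonium bromide at 92 µM; nearly all actives have a fitted effect of over 55% in size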
In short: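 Cytotoxicity read as decreased cellular ATP (CellTiter-Glo luminescence, 30 min room temperature) after 24 hours compound exposure of 2500 lymphoblastoid LYMP2-022 cells/well at 37 C. Concentration-response data fitted with standard Hill equation for AC50.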

[13] = Cell Viability - LYMP2-024 (AID 988);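 note: plate controls were DMSO only for no effect and 92 µM tetraoctylammonium bromide for full effect; nearly all actives have a fitted effect of over 60% in size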
In short: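 Cytotoxicity was taken as a decrease in ATP (CellTiter-Glo luminescence) after 24 hr compound exposure at 37 C of LYMP2-024 lymphoblastoid cells, 2500 cells/well. Concentration-response data were fitted to the Hill equation to give AC50.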

[14] = Cell Viability - LYMP2-026 (AID 989); note: % is set by controls: 0 for no effect and ±100 for the full control effect; nearly all actives have a fitted effect of over 50% in size
In short: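 Cytotoxicity read as ATP-dependent luminescence (CellTiter-Glo, 30 min room temperature) after 24 h compound treatment at 37 C. LYMP2-026 lymphoblastoid line seeded at 2500 cells/well; AC50 derived by standard Hill equation.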

[15] = Cell Viability - LYMP1-002 - Assay at 24 hr (AID 993); note: % is set by controls: 0 for no effect and ±100 for the full control effect
In short: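 qHTS cytotoxicity at 24 h: CellTiter-Glo ATP luminescence in lymphoblastoid line LYMP1-002 incubated with compound at 37 °C. Concentration-response modeled with the Hill equation for AC50; tetraoctylammonium bromide served as positive control.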

[16] = Cell Viability - LYMP1-002 - Assay at 40 hr (AID 994);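 note: 0% = DMSO only and full inhibition = 92 µM tetraoctylammonium bromide; nearly all actives have a fitted effect of over 60% in size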
In short: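 Cytotoxicity was read as loss of cellular ATP (CellTiter-Glo luminescence) after 40 hr compound exposure at 37 C of 2500 LYMP1-002 lymphoblastoid cells per well. Concentration-response data were fitted with the standard Hill equation to give AC50.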

[17] = target: Endonuclease 4 (Escherichia coli (strain K12)) (UniProt P0A6C1); assay: Counterscreen for APE1 Inhibitors: qHTS Validation Assay for Inhibitors of Endonuclease IV (AID 1708); note: % is set by controls: 0 for no effect and ±100 for the full control effect
In short: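 Enzyme (2 nM) + compound, 15 min RT; add 50 nM TAMRA/BHQ-2 THF-site dsDNA; kinetic read ex525/em598, 3 reads/60 s; activity = read 3 − read 1. Buffer Tris pH 7.5, 50 mM NaCl, 2 mM MgCl2, DTT, Tween-20.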

[18] = qHTS for differential inhibitors of proliferation of Plasmodium falciparum line Dd2 (AID 1882); details: Potency: Plasmodium falciparum Dd2 proliferation inhibition; note: nearly all actives have a fitted effect of over 65% in size; note: potency is the fitted concentration of half-maximal effect;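 for activity change, negative = inhibition: plate controls were DMSO vehicle for no effect and 0.29 µM artemisinin for full effect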
In short: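 SYBR Green DNA fluorescence (ex 485, em 535 nm) after overnight lysis quantifies parasite growth; compound exposure lasted 72 h at 37 C on infected red cells at 2.5% hematocrit, 0.3% parasitemia (final). Artemisinin 0.29 uM and vehicle wells define normalization.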

[19] = measured here: cell count channel max response
[20] = measured here: lipid channel max response

Clc1ccccc1C(c1ccccc1)(c1ccccc1)n1ccnc1
active: Potency [6] 0.251 µM | Potency [7] 0.316 µM | Potency [8] 0.447 µM | Potency [9] 0.631 µM | Potency [10] 0.355 µM | Potency [11] 0.316 µM
-13.7% and 9.45%: max response [3, 19]
inactive: outcome [1] | outcome [2] | activity change, negative = inhibition ([3]; at 25.7 µM (top of the series)) 2.04% | activity change, negative = inhibition ([3]; at 57.5 µM (top of the series)) 9.89% | Potency [4] | Potency [5]
-11.4% and 22.8%: max response [3, 20]

Clc1ccc(C(c2ccccc2Cl)C(Cl)Cl)cc1 (configuration not stated)
22.4% and -18.8%: max response [3, 20]
11% and -19.2%: max response [3, 19]
inactive: outcome [12] | outcome [13] | outcome [14] | outcome [1] | outcome [15] | Potency [16] | outcome [2] | activity change, negative = inhibition ([3]; at 57.5 µM (top of the series)) 11.4% and -0.0471% | Potency [4] | Potency [5] | Potency [17] | Potency [6] | Potency [7] | Potency [8] | Potency [9] | Potency [11]

CC(C)(Oc1ccc(C2CC2(Cl)Cl)cc1)C(=O)O (configuration not stated)
inactive: activity change, negative = inhibition ([3]; at 57.5 µM (top of the series)) 1.98% | Potency [4] | Potency [5] | Potency [17] | Potency [6] | Potency [7] | Potency [8] | Potency [9] | Potency [10] | Potency [11]
-26.3%: max response [3, 20]
-18.9%: max response [3, 19]

CN(C)CCC=C1c2ccccc2C=Cc2ccccc21
active: Potency [4] 4.47 µM | Potency [6] 5.01 µM | Potency [7] 11.2 µM | Potency [8] 11.2 µM | Potency [10] 5.01 µM | Potency [11] 12.6 µM
inactive: outcome [1] | outcome [2] | activity change, negative = inhibition ([3]; at 25.7 µM (top of the series)) -1.76% | activity change, negative = inhibition ([3]; at 57.5 µM (top of the series)) 0.751% | Potency [5]
-7.37% and 4.03%: max response [3, 20]
-6.8% and 1.02%: max response [3, 19]

CNCCCC12CCC(c3ccccc31)c1ccccc12
inactive: outcome [1] | outcome [2] | activity change, negative = inhibition ([3]; at 25.7 µM (top of the series)) -2.57% | activity change, negative = inhibition ([3]; at 57.5 µM (top of the series)) -1.14% and 2.05% | Potency [4] | Potency [5] | Potency [17]
active: Potency [6] 11.2 µM | Potency [7] 8.91 µM | Potency [8] 10 µM | Potency [10] 5.01 µM
-12.7% and 1.78% and 3.8%: max response [3, 19]
-13.9% and 1.75% and 6.48%: max response [3, 20]

O=C(CCCN1CCC(O)(c2ccc(Cl)cc2)CC1)c1ccc(F)cc1
inactive: outcome [1] | outcome [2] | activity change, negative = inhibition ([3]; at 25.7 µM (top of the series)) 0.51% | activity change, negative = inhibition ([3]; at 57.5 µM (top of the series)) 7.71% | Potency [4] | Potency [5] | Potency [17]
-10.1% and 21.7%: max response [3, 20]
-8.83% and 9.42%: max response [3, 19]

Nc1nc2c(ncn2COC(CO)CO)c(=O)[nH]1
0.456% and 46.2%: max response [3, 20]
0.439% and 44.9%: max response [3, 19]
inactive: outcome [1] | outcome [2] | activity change, negative = inhibition ([3]; at 25.7 µM (top of the series)) -0.899% | activity change, negative = inhibition ([3]; at 57.5 µM (top of the series)) -0.373% | Potency [4] | Potency [5] | Potency [6] | Potency [7] | Potency [8] | Potency [9] | Potency [10] | Potency [11]

Fc1ccc([C@@H]2CCNC[C@H]2COc2ccc3c(c2)OCO3)cc1
active: Potency [6] 5.62 µM | Potency [7] 5.01 µM | Potency [8] 7.08 µM | Potency [9] 12.6 µM | Potency [10] 3.55 µM | Potency [11] 7.08 µM
-19.9%: max response [3, 19]
inactive: outcome [1] | outcome [2] | activity change, negative = inhibition ([3]; at 57.5 µM (top of the series)) -0.973% | Potency [4] | Potency [5] | Potency [17]
-18.8%: max response [3, 20]

COc1nc(C)nc(Cl)c1NC1=NCCN1
inactive: outcome [1] | outcome [2] | activity change, negative = inhibition ([3]; at 25.7 µM (top of the series)) -2% | Potency [4] | Potency [5] | Potency [17] | Potency [6] | Potency [7] | Potency [8] | Potency [9] | Potency [11]
-15%: max response [3, 20]
-13%: max response [3, 19]

Nc1ccn([C@H]2CC[C@@H](CO)O2)c(=O)n1
-4.32% and -4.82%: max response [3, 20]
inactive: outcome [12] | outcome [13] | outcome [14] | outcome [1] | outcome [15] | Potency [16] | outcome [2] | activity change, negative = inhibition ([3]; at 57.5 µM (top of the series)) 0.404% and -0.834% | Potency [4] | Potency [5] | Potency [17] | Potency [6] | Potency [7] | Potency [8] | Potency [9] | Potency [10] | Potency [11]
-7.59% and -3.68%: max response [3, 19]

CN(C)CCOC(c1ccccc1)c1ccccc1
inactive: outcome [1] | outcome [2] | activity change, negative = inhibition ([3]; at 25.7 µM (top of the series)) -4.2% | activity change, negative = inhibition ([3]; at 57.5 µM (top of the series)) 0.806% | Potency [4] | Potency [5] | Potency [8] | Potency [9] | Potency [11]
active: Potency [6] 3.98 µM | Potency [18] 3.98 µM | Potency [10] 1 µM
-10.1% and 40.8%: max response [3, 19]
-13% and 41%: max response [3, 20]

CS(=O)(=O)Nc1ccc([N+](=O)[O-])cc1Oc1ccccc1
2.41% and 33.1%: max response [3, 20]
3.21% and 14.6%: max response [3, 19]
active: Potency [4] 39.8 µM
inactive: outcome [1] | outcome [2] | activity change, negative = inhibition ([3]; at 25.7 µM (top of the series)) -1.76% | activity change, negative = inhibition ([3]; at 57.5 µM (top of the series)) 14.1% | Potency [5] | Potency [17] | Potency [6] | Potency [8] | Potency [9] | Potency [11]

CCC1(c2ccccc2)C(=O)NCNC1=O
inactive: outcome [12] | outcome [13] | outcome [14] | outcome [1] | outcome [15] | Potency [16] | outcome [2] | activity change, negative = inhibition ([3]; at 25.7 µM (top of the series)) -1.4% | activity change, negative = inhibition ([3]; at 57.5 µM (top of the series)) 0.988% and 9.51% | Potency [5] | Potency [17] | Potency [6] | Potency [7] | Potency [8] | Potency [9] | Potency [18] | Potency [10] | Potency [11]
4.93% and -20.9% and 16.1%: max response [3, 19]
2.59% and -19% and 28.8%: max response [3, 20]

CN1C(C(=O)Nc2ccccn2)=C(O)c2ccccc2S1(=O)=O
active: Potency [10] 10 µM
inactive: outcome [1] | outcome [2] | activity change, negative = inhibition ([3]; at 25.7 µM (top of the series)) -1.27% | Potency [4] | Potency [5] | Potency [17] | Potency [8] | Potency [9] | Potency [18] | Potency [11]
-1.41%: max response [3, 19]
-3.03%: max response [3, 20]

CCc1cccc2c3c([nH]c12)C(CC)(CC(=O)O)OCC3 (configuration not stated)
1.96% and -60.6%: max response [3, 19]
5.72% and -61.2%: max response [3, 20]
inactive: outcome [1] | outcome [2] | activity change, negative = inhibition ([3]; at 57.5 µM (top of the series)) 2.38% and -6.74% | Potency [4] | Potency [5] | Potency [17] | Potency [6] | Potency [7] | Potency [8] | Potency [9] | Potency [11]
